Calls of active or inactive are those of the source.
Assays:
[1] = tested on: Human papillomavirus type 1a protein E7 (residues 44-93); test: small molecules binding HPV E7 44-93 – biochemical, small-molecule microarray, residues 44-93, 635 nm fluorescence, primary screen (AID 1108); settings: fluorescence 635 nm, higher = more signal;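 note: E7 fragment applied at 1 µg/mL in TBST for 1 h at 4 C; score combines spot fluorescence with its signal to noise ratio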
[2] = hepatitis C replication reporter changes, two-sided – Huh7 cells, luciferase reporter, HCV replication inhibitor project, primary screen (AID 1109); settings: Huh7 HCV replicon luciferase reporter, 48 h; higher = more signal;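 note: huh7 hepatoma cells harbouring a luciferase neomycin HCV replicon reporter; luciferase luminescence as measure of HCV replicon replication; test concentration not given here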
[3] = molecular target: Left-right determination factor 2 (Homo sapiens) (UniProt O00292); test: small molecules binding LEFTY2 protein – biochemical, small-molecule microarray, 635 nm fluorescence scan, primary screen (AID 1110); settings: higher = more signal
Sequence of Left-right determination factor 2 (Homo sapiens) (O00292 whole entry, looked up): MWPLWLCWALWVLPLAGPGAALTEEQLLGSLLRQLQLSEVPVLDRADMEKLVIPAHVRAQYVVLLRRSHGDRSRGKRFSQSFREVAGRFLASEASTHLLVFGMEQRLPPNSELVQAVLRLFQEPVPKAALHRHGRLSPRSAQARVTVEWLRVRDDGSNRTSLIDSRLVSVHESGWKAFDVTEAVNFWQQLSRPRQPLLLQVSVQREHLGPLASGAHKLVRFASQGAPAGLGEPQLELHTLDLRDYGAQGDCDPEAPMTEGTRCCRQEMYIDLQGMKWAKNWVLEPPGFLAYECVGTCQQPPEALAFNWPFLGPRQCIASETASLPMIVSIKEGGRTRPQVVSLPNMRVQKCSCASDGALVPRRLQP

[4] = molecular target: Calmodulin-1 (Homo sapiens) (UniProt P0DP23); test: small molecules binding calmodulin-1 with EGTA – biochemical, small-molecule microarray, Cy5-labelled CALM1, profiling panel (AID 1111); settings: Cy5-CALM1 binding fluorescence, higher = more signal;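 note: labelled calmodulin applied in Tris saline Tween buffer holding calcium plus EGTA and DTT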
[5] = molecular target: Calmodulin-1 (Homo sapiens) (UniProt P0DP23); test: small molecules binding Ca-loaded calmodulin-1 – biochemical, small-molecule microarray, Cy5-labelled CALM1, plus calcium, artefact control for SMM control-protein annotation, profiling panel (AID 1112); settings: Cy5-CALM1 binding fluorescence, higher = more signal;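 note: score merges spot fluorescence with signal to noise from triplicate slides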
[6] = probe aWnt5a binding to arrayed compounds – biochemical, biotinylated probe, 635/667 nm fluorescence, primary screen (AID 1113); settings: small-molecule microarray, higher = more signal;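 note: score merges 667 nm fluorescence intensity with signal-to-noise per printed feature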
[7] = probe aShh binding to arrayed compounds – biochemical, biotinylated probe, 635/667 nm fluorescence, primary screen (AID 1114); settings: small-molecule microarray, higher = more signal;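 note: probe is biotin-labelled aShh protein from a stem cell growth factor screen; measures binding of labelled protein to compounds printed on the slide; score merges feature fluorescence at 667 nm with signal-to-noise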
[8] = probe aNog binding to arrayed compounds – biochemical, biotinylated probe, 635/667 nm fluorescence, primary screen (AID 1115); settings: small-molecule microarray, higher = more signal;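 note: probe is biotinylated aNog protein used at 0.15 µg/mL for 1 h at 4 C; z-score combines 667 nm fluorescence of each spot with its signal to noise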
[9] = molecular target: Torsin-1A-interacting protein 1 (Homo sapiens) (UniProt Q5JTV8); test: compound microarray binding of lysate hLAP1 – cell lysate, small-molecule microarray, COS7 lysate, 635/667 nm fluorescence, primary screen (AID 1116); settings: 635 nm fluorescence, higher = more signal
Sequence of Torsin-1A-interacting protein 1 (Homo sapiens) (Q5JTV8 whole entry, looked up): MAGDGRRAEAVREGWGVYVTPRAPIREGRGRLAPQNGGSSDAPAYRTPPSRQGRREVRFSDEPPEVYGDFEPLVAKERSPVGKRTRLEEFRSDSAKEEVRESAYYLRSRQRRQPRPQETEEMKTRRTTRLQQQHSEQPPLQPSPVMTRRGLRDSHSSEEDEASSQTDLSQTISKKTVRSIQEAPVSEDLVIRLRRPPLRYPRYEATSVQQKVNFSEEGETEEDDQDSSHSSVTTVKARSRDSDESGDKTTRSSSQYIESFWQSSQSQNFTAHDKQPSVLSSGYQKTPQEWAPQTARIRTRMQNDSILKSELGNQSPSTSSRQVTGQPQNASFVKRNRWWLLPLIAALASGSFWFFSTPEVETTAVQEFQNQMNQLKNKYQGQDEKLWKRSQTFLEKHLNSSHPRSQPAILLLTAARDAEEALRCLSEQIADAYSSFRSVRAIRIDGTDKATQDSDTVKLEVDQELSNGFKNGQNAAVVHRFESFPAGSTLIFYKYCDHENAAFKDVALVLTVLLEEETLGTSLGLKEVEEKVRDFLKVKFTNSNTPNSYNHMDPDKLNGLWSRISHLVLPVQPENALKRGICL

[10] = molecular target: Alpha-bungarotoxin (Bungarus multicinctus) (UniProt P60615); test: compounds binding labelled alpha-BTX control protein – biochemical, small-molecule microarray, Alexa647 label, 635/667 nm fluorescence, artefact control for SMM control protein annotation, profiling panel (AID 1117); settings: alpha-BTX-A647 binding fluorescence, higher = more signal
Sequence of Alpha-bungarotoxin (Bungarus multicinctus) (P60615 whole entry, looked up): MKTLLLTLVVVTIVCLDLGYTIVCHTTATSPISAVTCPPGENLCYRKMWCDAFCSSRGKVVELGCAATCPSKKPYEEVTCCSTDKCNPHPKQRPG

[11] = molecular target: Albumin (Bos taurus) (UniProt P02769); test: compounds binding labelled BSA control protein – biochemical, small-molecule microarray, Alexa647 label, 635/667 nm fluorescence, artefact control for SMM control protein annotation, profiling panel (AID 1118); settings: BSA-A647 binding, fluorescence 635 nm, higher = more signal;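 note: score merges 667 nm emission intensity and signal-to-noise per printed compound spot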
Sequence of Albumin (Bos taurus) (P02769 whole entry, looked up): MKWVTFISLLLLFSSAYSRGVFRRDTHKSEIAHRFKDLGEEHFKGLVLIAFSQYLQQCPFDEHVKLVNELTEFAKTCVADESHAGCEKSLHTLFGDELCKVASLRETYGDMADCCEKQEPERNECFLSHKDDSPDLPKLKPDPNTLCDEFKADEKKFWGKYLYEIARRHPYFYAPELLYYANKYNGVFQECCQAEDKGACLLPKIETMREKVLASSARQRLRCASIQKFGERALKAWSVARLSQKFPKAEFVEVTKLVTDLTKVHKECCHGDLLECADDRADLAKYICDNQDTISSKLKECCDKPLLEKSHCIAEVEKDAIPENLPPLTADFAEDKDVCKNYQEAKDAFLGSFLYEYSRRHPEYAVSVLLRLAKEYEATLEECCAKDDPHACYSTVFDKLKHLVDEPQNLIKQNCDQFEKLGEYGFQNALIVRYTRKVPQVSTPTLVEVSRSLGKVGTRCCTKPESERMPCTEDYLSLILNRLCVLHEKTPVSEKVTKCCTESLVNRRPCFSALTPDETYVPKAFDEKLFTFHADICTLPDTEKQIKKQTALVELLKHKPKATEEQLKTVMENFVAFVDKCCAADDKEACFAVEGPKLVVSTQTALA

[12] = probe aXIP binding to arrayed compounds – biochemical, NeuroSMM set, 635/667 nm fluorescence, primary screen (AID 1119); settings: small-molecule microarray, higher = more signal, called active from +8 up or from −8 down;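 note: probe is the protein aXip251-270 applied at 1 µg/mL to compound-printed slides; binding of probe to printed compounds measured as 667 nm fluorescence plus signal to noise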
[13] = probe aNOTCH3 binding on compound microarray – biochemical, small-molecule microarray, 635/667 nm fluorescence, primary screen (AID 1120); settings: higher = more signal;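 note: probe is a biotin-tagged antibody raised against NOTCH3 rather than NOTCH3 protein; score merges spot fluorescence near 667 nm with spot signal to noise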
[14] = probe aNOTCH2 binding on compound microarray – biochemical, small-molecule microarray, 635/667 nm fluorescence, primary screen (AID 1121); settings: higher = more signal;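 note: score merges feature fluorescence read at 667 nm with its signal to noise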
[15] = molecular target: Carbonic anhydrase 2 (Homo sapiens) (UniProt P00918); test: compounds binding carbonic anhydrase 2 – biochemical, small-molecule microarray, Alexa647-labelled CAII, profiling panel (AID 1122); settings: CAII-A647 binding fluorescence, higher = more signal
[16] = COS7 lysate on small-molecule microarray, probe aHis, 635 nm (AID 1123); settings: COS7 cell lysate, fluorescence, higher = more signal;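 note: z-score combines 667nm fluorescence intensity with signal-to-noise per printed compound spot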
[17] = probe aLAP1 signal on lysate-treated microarray – cell lysate, small-molecule microarray, COS7 lysate, primary screen (AID 1124); settings: probe aLAP1, fluorescence, higher = more signal;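 note: lysate comes from COS7 cells expressing LAP1 and is applied at 0.3 µg/mL; score merges spot fluorescence near 667 nm with signal-to-noise over triplicate slides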
[18] = tested on: Sam68 (KHDRBS1); test: compounds binding KHDRBS1 protein – biochemical, small-molecule microarray, 635 nm fluorescence, primary screen (AID 1125); settings: higher = more signal;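 note: score merges 667 nm channel intensity with signal to noise over triplicate slides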
[19] = tested on: Chordin-like protein 2 (CHRDL2); test: compounds binding chordin-like 2 – biochemical, small-molecule microarray, 635 nm fluorescence, primary screen (AID 1126); settings: fluorescence 635 nm, higher = more signal;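 note: printed compound slides probed with Chrdl2 protein at 4 µg/mL for 1 h at 4 C; score merges 667 nm emission intensity with signal to noise over three replicate slides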
[20] = molecular target: Concanavalin-A (Canavalia ensiformis) (UniProt P02866); test: compounds binding concanavalin A lectin – biochemical, small-molecule microarray, Alexa647 label, 635 nm, artefact control for SMM control protein annotation, primary screen (AID 1127); settings: ConA-A647 binding fluorescence, higher = more signal;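 note: z combines 667 nm emission intensity with signal-to-noise across three replicate slides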
Sequence of Concanavalin-A (Canavalia ensiformis) (P02866 whole entry, looked up): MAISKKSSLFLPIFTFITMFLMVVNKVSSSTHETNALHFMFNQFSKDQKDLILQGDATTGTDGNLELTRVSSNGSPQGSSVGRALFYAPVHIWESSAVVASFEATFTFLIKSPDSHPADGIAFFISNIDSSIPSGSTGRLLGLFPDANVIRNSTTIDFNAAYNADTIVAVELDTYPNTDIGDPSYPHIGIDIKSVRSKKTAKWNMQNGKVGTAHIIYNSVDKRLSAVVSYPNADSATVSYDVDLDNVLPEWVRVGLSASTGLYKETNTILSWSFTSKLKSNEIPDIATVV

| SMILES | composite z-score [1] | z-score [2] | composite z-score [3] | composite z-score [4] | composite z-score [5] | composite z-score [6] | composite z-score [7] | composite z-score [8] | composite z-score [9] | composite z-score [10] | composite z-score [11] | composite Z-score [12] | composite z-score [13] | composite z-score [14] | composite z-score [15] | composite z-score [16] | composite z-score [17] | composite z-score [18] | composite z-score [19] | composite z-score [20] |
| --- | --- | --- | --- | --- | --- | --- | --- | --- | --- | --- | --- | --- | --- | --- | --- | --- | --- | --- | --- | --- |
| COc1ccc([C@H]2OC[C@@H]3C[C@H](Cc4ccccc4)C(=O)N32)cc1 | 0.156 | -2.66 | 0.367 | 0.106 | -0.668 | 0.188 | 0.111 | -0.113 | 0.373 | 1.59 | -0.0141 | -0.397 (inactive) | 0.03 | -0.101 | -0.0065 | 0.0949 | -0.0729 | 0.0535 | 0.0962 | 0.512 |
| COC(=O)[C@@]1(Cc2ccc(OC)cc2)[C@H]2c3cc(C(=O)N(C)C)n(Cc4ccc(C)o4)c3C[C@H]2CN1C(=O)c1ccccc1 | 1.42 | -2.04 | -0.466 | 0.372 | -0.223 | 0.091 | 0.596 | 0.243 | 1.27 | 0.41 | 0.814 | 1.24 (inactive) | 0.517 | 0.204 | 0.806 | 2.99 | 0.463 | 0.933 | -0.905 | 0.842 |
| [N-]=[N+]=Nc1ccccc1C[C@@]1(C(=O)N2CCOCC2)N=C(c2ccc(OCCCO)cc2)O[C@@H]1c1ccccc1 | 1 | -1.57 | -0.0238 | 1.37 | -0.258 | 0.291 | 0.771 | -0.738 | 1.43 | 1.39 | 0.847 | 0.527 (inactive) | 0.457 | -0.224 | 0.544 | 2.59 | -0.235 | 1.32 | -0.209 | 1.11 |
| COC(=O)[C@@H]1N=C(c2ccc(OCCCO)cc2)O[C@@H]1c1ccccc1 | -1.38 | -1.94 | -1.55 | -0.494 | -0.294 | -0.152 | -0.0709 | -0.59 | -0.992 | -0.213 | 0.258 | 0.536 (inactive) | -0.206 | -0.104 | 0.7 | 0.387 | -0.342 | -0.826 | -1.89 | -0.324 |
| C=C[C@@H](CO)N(Cc1ccc(OC)cc1)S(=O)(=O)c1ccc(Br)cc1 | 0.19 | -1.25 | 0.211 | -0.0366 | -0.213 | 0.0377 | -0.0709 | -0.201 | 0.572 | -0.0436 | 0.131 | -0.0461 (inactive) | -0.147 | -0.0078 | 0.352 | 0.31 | -0.345 | 0.388 | 0.231 | 0.241 |
| CC1=C2[C@@H](CCc3ccccc3)OB(O)C[C@@H]2[C@@H]2C(=O)N(C)C(=O)[C@@H]2C1 | 0.135 | -0.779 | 0.173 | 0.0309 | -0.338 | -0.0519 | 0.0469 | -0.137 | 0.284 | 0.769 | 0.541 | 0.706 (inactive) | 0.248 | -0.138 | 0.422 | 0.0513 | 0.76 | 0.453 | 0.723 | 0.245 |
| C#CCN(Cc1ccccc1Br)[C@H](/C=C/c1ccccc1)[C@@H](O)Cc1ccccc1 | 0.169 | -1.42 | -0.81 | -1.03 | 0.41 | -0.128 | -0.124 | 0.0108 | -0.354 | 0.192 | -0.33 | 0.258 (inactive) | -0.226 | -0.167 | -0.128 | 0.222 | 0.163 | 0.446 | 0.129 | -1.01 |
| COc1cc(NN2C(C(O)c3cc(OC)c(OC)c(OC)c3)C=CC3C(=O)N(C)C(=O)C32)cc(OC)c1OC (stereo not given) | 1.09 | -0.336 | -0.229 | 1.34 | 0.278 | 0.0599 | 0.23 | 0.849 | 0.904 | 1.24 | 1.03 | 0.328 (inactive) | 0.499 | -0.0028 | 0.67 | 2.77 | 0.0495 | 1.23 | 0.0976 | 0.894 |
| CCOC(=O)C[C@H]1[C@H](OC(=O)c2ccc(C(=O)c3ccccc3)cc2)[C@@H](NC(=O)c2ccc(-c3ccccc3)cc2)c2cc(OCCCO)ccc2N1C(=O)Cc1ccc(OC)cc1 | 0.625 | -0.751 | 0.176 | 0.439 | -0.122 | -0.0236 | -0.214 | -0.468 | 0.759 | 0.355 | 0.519 | -0.153 (inactive) | 0.16 | 0.121 | 0.177 | 0.93 | 0.0285 | 0.512 | -0.0479 | 0.458 |
| C=CCNC(=O)[C@@H]1[C@H]2C(=O)O[C@H](c3ccccc3)[C@H](c3ccccc3)N2[C@H](c2ccccc2OCCO)[C@@]12C(=O)Nc1ccc(C#CCCO)cc12 | -0.489 | -0.364 | 1.2 | 0.142 | -0.0836 | -0.147 | -0.273 | -0.0965 | 0.544 | 0.0913 | -0.162 | -0.433 (inactive) | -0.0302 | -0.147 | 0.675 | 0.71 | 0.452 | 0.826 | 1.13 | 1.15 |
| O=C1O[C@@H](c2ccccc2)[C@@H](c2ccccc2)N2[C@@H](c3ccc(OCCO)cc3)[C@]3(C(=O)Nc4ccc(C#CC5=CCCCC5)cc43)[C@@H](C(=O)NC[C@H](O)c3ccccc3)[C@H]12 | 0.97 | -2.54 | 0.665 | 1.25 | 0.7 | -0.042 | -0.398 | 1.74 | 1.12 | 0.608 | -0.948 | -0.176 (inactive) | 1.03 | 0.338 | 0.117 | 1.57 | 0.109 | 1.3 | 1.16 | 1.17 |

— PubChem BioAssay
